From PubChem BioAssay (NCI) come the findings set out here.

Some test systems named below: DU-145 prostate; K-562 leukemia; MALME-3M melanoma; MDA-MB-231 breast; RXF 393 renal; SF-268 CNS; SF-295 CNS; SF-539 CNS; UACC-257 melanoma; M14 melanoma.
Assay in all cases: NCI-60 one-dose screen, 48 h (100 = growth as untreated, 0 = no growth, -100 = all killed)
Common to all, as to details: 10 µM unless noted

Molecules are shown by their SMILES. Compounds without any hit were thinned out: in the full panel of roughly 83,000, 20% have a hit.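 48-hour exposure, single concentration, 96-well plates; percent growth endpoint where 0 means no net growth. Active: below 10.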 A number with no mark means an inactive call. Activity calls are given as the source filed them.

On to `COc1cc(NC(=O)CSc2nc3ccc(Cl)cc3c(=O)n2-c2ccc(F)cc2)cc(OC)c1OC`, for which the growth in the assay on DU-145 prostate is 96.9%; in the assay on K-562 leukemia it was 80.5%; in the assay on MALME-3M melanoma it was 85.8%; with MDA-MB-231 breast it was 64.7%; in the assay on RXF 393 renal, 80.2%; in the assay on SF-268 CNS, 79.8%. The growth in the assay on SF-295 CNS is 80%; with SF-539 CNS, 98.4%; in the assay on UACC-257 melanoma it was 97.4%; in the assay with M14 melanoma, 84.8%.

For `CCOC(=O)c1ccc2n1CCCc1cnc(NC(C)=O)nc1-2`, the growth in the assay on DU-145 prostate was 111%; in the assay with K-562 leukemia, 102%; in the assay with MALME-3M melanoma, 110%; in the assay on MDA-MB-231 breast it was 106%; with RXF 393 renal, 96.6%; with SF-268 CNS it was 96.2%. For the same molecule, the growth is 100% in the assay on SF-295 CNS, 95.1% in the assay with SF-539 CNS, 115% with UACC-257 melanoma and 99.9% with M14 melanoma.

On to `O=C1C(Br)=CC2C1C1C3CCC3C2(Br)C12OCCO2` (stereo not given), for which the growth is 19.7% in the assay with DU-145 prostate; 15.8% in the assay with K-562 leukemia; 46% with MALME-3M melanoma; 51.7% with MDA-MB-231 breast; 18.4% in the assay on RXF 393 renal; 25.6% in the assay on SF-268 CNS. The growth is 31.4% in the assay on SF-295 CNS, 14.5% in the assay with SF-539 CNS, 54% in the assay with UACC-257 melanoma and 44.4% in the assay on M14 melanoma.

Consider `COC(=O)C(C)[C@H]1CC[C@@H]2[C@]1(C)CC=C1[C@]23C=C[C@]2(C[C@@H](OC(C)=O)CC[C@]12C)C(C(=O)OC)C3C(=O)OC` (stereo not given in full), for which the growth in the assay on DU-145 prostate is 99.6%; in the assay with K-562 leukemia, 48.8%; with MALME-3M melanoma it was 73.1%; in the assay with MDA-MB-231 breast, 89.5%; with RXF 393 renal, 102%; in the assay with SF-268 CNS, 90.5%. Besides, the growth in the assay on SF-295 CNS was 88.4%; with SF-539 CNS, 99.3%; with UACC-257 melanoma, 97.5%; with M14 melanoma, 96.5%.

Consider `COc1ccc2nc3cc(Cl)ccc3c(NCCCNC(C)=O)c2c1`, for which the growth in the assay on DU-145 prostate is 29.4%; with K-562 leukemia it was 23.9%; in the assay on MALME-3M melanoma, 40%; in the assay on MDA-MB-231 breast, 56.8%; with RXF 393 renal, 32.9%; with SF-268 CNS, 43%. The growth with SF-295 CNS is 45.7%; in the assay with SF-539 CNS it was 20.1%; with UACC-257 melanoma, 43.1%; in the assay with M14 melanoma it was 44.4%.

For the molecule `CCOC(=O)C1C(=O)C(=O)N(C(C)C)C1C(=O)OCC` (stereo not given), the growth is 113% in the assay with DU-145 prostate; 108% in the assay with K-562 leukemia; 92.4% in the assay with MALME-3M melanoma; 103% in the assay on MDA-MB-231 breast; 105% in the assay with RXF 393 renal; 99.3% with SF-268 CNS. Besides, the growth in the assay on SF-295 CNS is 98.2%; with SF-539 CNS it was 99.8%; with UACC-257 melanoma it was 86.7%; in the assay with M14 melanoma, 111%.

`Cc1ccc([C@@H]2C[C@H](O)Cc3ccccc3N2)s1`: the growth in the assay with DU-145 prostate was 111%; in the assay on K-562 leukemia, 101%; with MALME-3M melanoma, 104%; with MDA-MB-231 breast, 102%; in the assay with RXF 393 renal, 126%; with SF-268 CNS, 106%. Besides, the growth is 107% in the assay on SF-295 CNS, 97.4% with SF-539 CNS, 100% in the assay on UACC-257 melanoma and 125% in the assay with M14 melanoma.

In the case of `COc1ccc2cn3c4ccc(O)cc4[nH]c(=O)c3c2c1`, the growth with DU-145 prostate was 11.5%; in the assay on K-562 leukemia it was 13.2%; in the assay with MALME-3M melanoma, 41.2%; in the assay with MDA-MB-231 breast, 23.2%; in the assay with RXF 393 renal, 2.52% (active); with SF-268 CNS it was 21%. In addition, the growth was 0.201% (active) in the assay on SF-295 CNS, -9.1% (active) in the assay with SF-539 CNS, 50.1% in the assay with UACC-257 melanoma and -2.73% (active) in the assay with M14 melanoma.

Consider `CCCCCCCCCCN1CC2CCCCC2C1` (stereo not given), for which the growth in the assay with DU-145 prostate is 69%; in the assay with K-562 leukemia, 24.4%; with MALME-3M melanoma it was 108%; in the assay on MDA-MB-231 breast, 34.1%; with RXF 393 renal, 77.7%; in the assay on SF-268 CNS, 72.2%. Further, the growth in the assay with SF-295 CNS is 85.1%; with SF-539 CNS it was 85.1%; with UACC-257 melanoma, 87.2%; in the assay on M14 melanoma, 73.3%.

As to `O=C1/C(=C/c2ccc(Cl)cc2)CCC/C1=C\c1ccc(Cl)cc1`, the growth with DU-145 prostate was 91.7%; in the assay with K-562 leukemia, 67.9%; in the assay on MALME-3M melanoma, 90.5%; with MDA-MB-231 breast, 95.6%; with RXF 393 renal, 56.4%; with SF-268 CNS, 84.1%. Besides, the growth was 94.5% in the assay on SF-295 CNS, 88.1% with SF-539 CNS, 81.5% in the assay with UACC-257 melanoma and 69.7% with M14 melanoma.

Consider `Cc1ncc(C(=O)Nc2ccc(CN3CCN(C)CC3)c(C(F)(F)F)c2)cc1C#Cc1c(N)ncc2ccccc12`, for which the growth in the assay with DU-145 prostate is -87.8% (active); with K-562 leukemia it was -73.2% (active); in the assay with MALME-3M melanoma, -84.9% (active); in the assay on MDA-MB-231 breast it was -96.6% (active); in the assay on RXF 393 renal, -93.9% (active); in the assay with SF-268 CNS it was -54.4% (active). The growth in the assay on SF-295 CNS was -90.5% (active); with SF-539 CNS, -98.5% (active); in the assay on UACC-257 melanoma, -86% (active); in the assay with M14 melanoma, -86.1% (active).

Turning to `CCOc1nc(-c2ccccc2)cc2c(O)c(C(=O)N/N=C/c3ccccc3O)[nH]c(=O)c12`, the growth in the assay on DU-145 prostate is 97.6%; with K-562 leukemia, 115%; with MALME-3M melanoma, 119%; in the assay on MDA-MB-231 breast, 101%; in the assay on RXF 393 renal, 81.3%; in the assay on SF-268 CNS it was 79.6%. Besides, the growth was 103% with SF-295 CNS, 117% with SF-539 CNS, 88.6% in the assay with UACC-257 melanoma and 101% in the assay with M14 melanoma.

On to `Clc1ccc(N/N=C(\c2ccccc2)c2ccccn2)nc1`, for which the growth in the assay with DU-145 prostate is 22.7%; with K-562 leukemia, 7.96% (active); with MALME-3M melanoma, 20%; in the assay on MDA-MB-231 breast, 37%; with RXF 393 renal it was 24.6%; with SF-268 CNS it was 10.5%. Besides, the growth in the assay on SF-295 CNS was 1.66% (active); with SF-539 CNS, -0.842% (active); with UACC-257 melanoma it was -7.64% (active); with M14 melanoma, -6.53% (active).

Turning to `CC1C(=O)CCCC1=O`, the growth in the assay with DU-145 prostate was 124%; with K-562 leukemia, 103%; in the assay on MALME-3M melanoma it was 98.4%; in the assay with MDA-MB-231 breast, 101%; with RXF 393 renal it was 134%; in the assay with SF-268 CNS, 112%. Further, the growth in the assay on SF-295 CNS was 104%; in the assay on SF-539 CNS it was 98.9%; in the assay on UACC-257 melanoma, 108%; in the assay with M14 melanoma, 111%.
